Reference: PubChem BioAssay (NCATS)
Records with an inconclusive call do not appear. The source made the active and inactive calls. Calls follow the shape of the dose curve; as a rule, active = well fitted curve in the direction sought with a large enough effect; inconclusive = small, poorly fitted or top-dose-only effect, or another doubt; inactive = no such curve, though single readings can be large; an effect the other way counts as inactive or inconclusive.

These compounds were tested against Rap guanine nucleotide exchange factor 4 (Homo sapiens) (UniProt Q8WZA2) (assay: Confirmatory qHTS for agonist of cAMP-regulated guanine nucleotide exchange factor 4 (EPAC2) (AID 1645884;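 also: nucleotide exchange releases bodipy-GDP from Rap1 and this lowers its fluorescence; nearly all actives have a fitted effect of over 65% in size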)). Details: EPAC2 GEF activity, Rap1B-BODIPY-GDP fluorescence; series mostly up to 154 µM; activation: at the top concentration.
Chain of Rap guanine nucleotide exchange factor 4 (Homo sapiens) (Q8WZA2 whole entry, looked up): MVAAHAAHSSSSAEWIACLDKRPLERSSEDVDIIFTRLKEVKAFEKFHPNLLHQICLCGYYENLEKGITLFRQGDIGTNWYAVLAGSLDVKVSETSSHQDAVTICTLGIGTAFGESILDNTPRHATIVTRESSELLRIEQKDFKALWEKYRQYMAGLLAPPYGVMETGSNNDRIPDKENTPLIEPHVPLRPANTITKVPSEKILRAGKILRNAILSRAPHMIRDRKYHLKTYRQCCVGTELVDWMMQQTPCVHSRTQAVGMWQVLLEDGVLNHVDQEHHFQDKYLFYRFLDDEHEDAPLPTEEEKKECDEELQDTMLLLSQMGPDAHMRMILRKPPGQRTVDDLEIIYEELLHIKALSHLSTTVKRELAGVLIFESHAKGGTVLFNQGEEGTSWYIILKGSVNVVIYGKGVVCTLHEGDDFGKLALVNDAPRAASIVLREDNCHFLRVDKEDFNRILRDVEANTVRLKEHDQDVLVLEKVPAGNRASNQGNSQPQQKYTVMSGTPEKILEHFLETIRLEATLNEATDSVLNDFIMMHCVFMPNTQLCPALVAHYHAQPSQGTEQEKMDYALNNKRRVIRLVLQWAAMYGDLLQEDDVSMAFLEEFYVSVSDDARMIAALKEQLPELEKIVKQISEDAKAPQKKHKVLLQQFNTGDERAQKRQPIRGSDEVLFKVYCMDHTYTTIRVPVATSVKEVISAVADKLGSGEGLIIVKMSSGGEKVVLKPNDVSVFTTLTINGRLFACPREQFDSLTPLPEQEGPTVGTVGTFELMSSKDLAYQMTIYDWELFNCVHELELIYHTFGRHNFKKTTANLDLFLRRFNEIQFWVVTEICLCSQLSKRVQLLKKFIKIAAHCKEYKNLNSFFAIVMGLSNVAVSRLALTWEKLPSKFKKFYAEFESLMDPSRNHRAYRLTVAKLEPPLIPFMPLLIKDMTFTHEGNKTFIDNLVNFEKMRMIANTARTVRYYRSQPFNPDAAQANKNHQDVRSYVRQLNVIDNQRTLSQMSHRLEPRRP
% is scaled to controls: 0 for no effect and ±100 for the full control effect.

Row | Compound | activation
1 | CCc1ccc([C@@H]2CC=C(C(=O)O)[C@H](c3ccc(Br)cc3)N2S(=O)(=O)c2ccc(C)cc2)cc1 | -5.28% [at 17.1 µM, percent relative to cAMP agonist control] (inactive)
2 | Cc1cc(/C=C/c2ccnc3ccccc23)ccc1N(C)C | 21.8% (inactive)
3 | Nc1ccn(C2C=CC(CO)O2)c(=O)n1 (stereo not drawn) | 0% (inactive)
4 | Cc1ccc2nccc(/C=C/c3ccc(N(C)C)cc3)c2c1 | 17.3% (inactive)
5 | O=c1c2ccccc2oc2ccc(Oc3ccccc3)cc12 | 13.4% (inactive)
6 | C=CCOc1ccc(Br)cc1/C=C1/SC(=Nc2ccc(C(=O)O)cc2)NC1=O | 11.5% (inactive)
7 | c1ccc2c(N3CCCCCC3)nc(CN3CCCCC3c3nccs3)nc2c1 (stereo not drawn) | 5.62% (inactive)
8 | Cc1ccc(C2SCC(=O)N2Cc2ccccc2)cc1 (stereo not drawn) | 0% (inactive)
9 | C[C@@H]1CCC(=O)N(CC[C@H](Oc2ccccc2)c2ccccc2)CC1 | 12.8% (inactive)
10 | C(=C\c1ccnc2ccccc12)/c1ccc2ccccc2n1 | 23.1% (inactive)
11 | Cc1ccc2c(/C=C/c3ccc(N(C)C)cc3)ccnc2c1C | 15.4% (inactive)
12 | Cc1ccc(CN2C(=O)CSC2c2ccc(F)cc2)cc1 (stereo not drawn) | 3.67% (inactive)
13 | Cc1cc(C)c2nccc(/C=C/c3ccc(N(C)C)cc3)c2c1 | 0.0784% (inactive)
14 | Cc1ccc(S(=O)(=O)N2[C@@H](c3cccc(Cl)c3)C(C(=O)O)=CC[C@H]2c2ccc(C(C)C)cc2)cc1 | -27.5% (inactive)
15 | Cc1cc(C(=O)NCc2nc(-c3cccc(NC(=O)c4ccccc4)c3)oc2C)nc(C)n1 | -10.7% (inactive)
16 | CC(C)(C)[C@H]1CCC(=O)N([C@H](CN=[N+]=[N-])Cc2ccccc2)CC1 | 11.4% (inactive)
17 | Cn1cc(/C=C/c2ccc3ccccc3n2)c2ccccc21 | 5.95% (inactive)
18 | Cc1cnc2ccccc2c1/C=C/c1ccc(N(C)C)cc1 | 7.43% (inactive)
19 | COc1cc(-c2noc(C)c2-c2ccc3[nH]ccc3c2)cc(OC)c1OC | 7.88% (inactive)
20 | COc1ccc(C(=O)c2ccc(Br)cc2)c2ccccc12 | 9.85% (inactive)

Row | Compound | activation
21 | COC(=O)c1cc(Br)c(=O)n(CCC2=CCCCC2)c1 | 0% [at 17.1 µM, percent relative to cAMP agonist control] (inactive)
22 | COc1cc(C(=O)N(Cc2cc3ccc(C)cc3nc2N(C)C)C2CC2)cc(OC)c1OC | -4.72% (inactive)
23 | COc1ccc(C2CN=NC23CCc2ccccc2C3=O)cc1 (stereo not drawn) | 12.3% (inactive)
24 | C#C[C@]1(OC(C)=O)CCC2C3CCC4=CC(=O)CC[C@@H]4C3CC[C@@]21C (stereo partly drawn) | 3.15% (inactive)
25 | CC1Sc2ccc(C(=O)OCc3ccccc3Cl)cc2NC1=O (stereo not drawn) | 1.16% (inactive)
26 | C=CCn1c(N)c(S(=O)(=O)c2cccs2)c2nc3ccccc3nc21 | 0% (inactive)
27 | Cc1cc(N(C)C)cc(C)c1/C=C/c1ccnc2ccccc12 | 31.8% (inactive)
28 | COc1cccc(CN(C)C(=O)c2cnn(-c3ncc4c(n3)-c3ccccc3CCC4)c2C)c1 | 1.34% (inactive)
29 | CCCCOC(=O)Nc1ccc(S(=O)(=O)Nc2nccs2)cc1 | 0% (inactive)
30 | CCOC(=O)C1CCCN(C(=O)c2cnn(-c3nccc(-c4cc(C)sc4C)n3)c2C)C1 (stereo not drawn) | -7.32% (inactive)
31 | Cc1[nH]c2ccccc2c1/C=C/c1ccc2ccccc2n1 | 12.7% (inactive)
32 | COCCCn1c(-c2ccccc2)nc2ccccc2c1=O | -0.524% (inactive)
33 | C/C=C(\C)C(=O)OC1C(OC(=O)C2(C)OC2C)c2cc3ccc(=O)oc3cc2OC1(C)C (stereo not drawn) | 3.49% (inactive)
34 | Cc1cc(C)cc(NC(=O)c2sc3nc(-c4ccccc4)cn3c2C)c1 | 10.3% [at 83.8 µM, percent relative to cAMP agonist control] (inactive)
35 | CN(CCc1ccccc1)C(=O)c1cc(COc2cccc(C(F)(F)F)c2)on1 | 0% (inactive)
36 | COc1cc(OC)c2c(-c3ccccc3)cc(=O)oc2c1 | 5.59% [at 17.1 µM, percent relative to cAMP agonist control] (inactive)
37 | COc1cccc(C(=O)N(Cc2cc3ccc(C)cc3nc2N(C)C)C2CC2)c1OC | 24.6% (inactive)
38 | Cc1ccc2c(/C=C/c3c[nH]c4ccccc34)ccnc2c1C | -6.81% (inactive)
39 | CN1CC(O)C2=CC(=O)C(=O)C=C21 (stereo not drawn) | 3.11% (inactive)
40 | O=C(CN1Cc2ccccc2OC(c2ccsc2)C1)N1CCN(Cc2ccc3c(c2)OCO3)CC1 (stereo not drawn) | -0.0974% (inactive)

What follows are compounds tested against Rap guanine nucleotide exchange factor 4 (Homo sapiens) (UniProt Q8WZA2) (assay: Confirmatory qHTS for antagonist of cAMP-regulated guanine nucleotide exchange factor 4 (EPAC2) (AID 1645885; also: nearly all actives have a fitted effect of over 25% in size; also: potency is read from the fitted curve at half-maximal effect)). Details: EPAC2 Rap1B-BODIPY-GDP exchange fluorescence, biochemical; series mostly up to 12.7 µM; activity change, negative = inhibition: at the top concentration.

Row | Compound | activity change, negative = inhibition | Potency
41 | Nc1ccn(C2C=CC(CO)O2)c(=O)n1 (stereo not drawn) | -13.2% [at 114 µM] (inactive) | –
42 | c1ccc2c(N3CCCCCC3)nc(CN3CCCCC3c3nccs3)nc2c1 (stereo not drawn) | – | 13.9 µM (active)
43 | COc1cc(C(=O)N(Cc2cc3ccc(C)cc3nc2N(C)C)C2CC2)cc(OC)c1OC | – | 17.5 µM (active)
44 | C#C[C@]1(OC(C)=O)CCC2C3CCC4=CC(=O)CC[C@@H]4C3CC[C@@]21C (stereo partly drawn) | – | 39.3 µM (active)
45 | CC1Sc2ccc(C(=O)OCc3ccccc3Cl)cc2NC1=O (stereo not drawn) | -19.5% [at 114 µM] (inactive) | –
46 | Cc1cc(N(C)C)cc(C)c1/C=C/c1ccnc2ccccc12 | – | 13.9 µM (active)
47 | COCCCn1c(-c2ccccc2)nc2ccccc2c1=O | -4.19% [at 114 µM] (inactive) | –
48 | COc1cccc(C(=O)N(Cc2cc3ccc(C)cc3nc2N(C)C)C2CC2)c1OC | – | 17.5 µM (active)
